# Among all 5,500 compounds or so, about 2,000 (36%) were called active. About 18% were inconclusive and are not listed. Some of the results follow. A number with no mark means an inactive call. No stated cut-off is given here; in the data, active means normalized growth mostly below about 0.91 (no sharp cut-off); inconclusive means no clear call, values can overlap the other calls; inactive means mostly above about 0.92.
# Test: chemical genetic growth profiling, strain panel (AID 1159580);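 further: tested at 20 µM; growth read once vehicle control cultures reached saturation at 30 °C; 1 = growth at the plate median or of vehicle wells; lower values mean less growth of the strain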
# Settings: S. cerevisiae deletion strains, growth OD
structure (smiles),measurement,setting,value
O=[N+]([O-])c1ccc(Sc2ccccc2)cc1O,normalized growth,"locus YAR019C, strain CDC15, hits give low values",0.915
same,normalized growth,"locus YBL105C, strain PKC1, hits give low values",0.925
same,normalized growth,"locus YBR135W, strain CKS1, hits give low values",0.927
same,normalized growth,"locus YBR136W, strain MEC1, hits give low values",0.924
same,normalized growth,"locus YBR160W, strain CDC28, hits give low values",0.929
same,normalized growth,"locus YDL017W, strain CDC7, hits give low values",0.929
same,normalized growth,"locus YDL028C, strain MPS1, hits give low values",0.931
same,normalized growth,"locus YDL101C, strain DUN1, hits give low values",0.914
same,normalized growth,"locus YDL108W, strain KIN28, hits give low values",0.927
same,normalized growth,"locus YDL132W, strain cdc53, hits give low values",0.909
same,normalized growth,"locus YDL214C, strain PRR2, hits give low values",0.823
same,normalized growth,"locus YDR052C, strain DBF4, hits give low values",0.943
same,normalized growth,"locus YDR054C, strain cdc34, hits give low values",0.899
same,normalized growth,"locus YDR226W, strain ADK1, hits give low values",0.958
same,normalized growth,"locus YDR477W, strain SNF1, hits give low values",0.844
same,normalized growth,"locus YER123W, strain YCK3, hits give low values",0.78
same,normalized growth,"locus YER133W, strain GLC7, hits give low values",0.831
same,normalized growth,"locus YFL009W, strain cdc4, hits give low values",0.91
same,normalized growth,"locus YFL029C, strain CAK1, hits give low values",0.928
same,normalized growth,"locus YFR003C, strain YPI1, hits give low values",0.928
same,normalized growth,"locus YFR019W, strain FAB1, hits give low values",0.895
same,normalized growth,"locus YFR028C, strain CDC14, hits give low values",0.959
same,normalized growth,"locus YGR040W, strain KSS1, hits give low values",0.84
same,normalized growth,"locus YGR052W, strain FMP48, hits give low values",0.817
same,normalized growth,"locus YGR092W, strain DBF2, hits give low values",0.709
same,normalized growth,"locus YHR030C, strain SLT2, hits give low values",0.904
same,normalized growth,"locus YHR079C, strain IRE1, hits give low values",0.812
same,normalized growth,"locus YHR082C, strain KSP1, hits give low values",0.838
same,normalized growth,"locus YHR205W, strain SCH9, hits give low values",0.864
same,normalized growth,"locus YIL147C, strain SLN1, hits give low values",0.923
same,normalized growth,"locus YJL095W, strain BCK1, hits give low values",0.806
same,normalized growth,"locus YJL128C, strain PBS2, hits give low values",0.843
same,normalized growth,"locus YJL157C, strain FAR1, hits give low values",0.796
same,normalized growth,"locus YJR016C, strain ILV3, hits give low values",0.913
same,normalized growth,"locus YJR066W, strain TOR1 (second series), hits give low values",0.834
same,normalized growth,"locus YJR066W, strain TOR1, hits give low values",0.827
same,normalized growth,"locus YKL048C, strain ELM1, hits give low values",0.878
same,normalized growth,"locus YKL067W, strain YNK1, hits give low values",0.821
same,normalized growth,"locus YKL101W, strain HSL1, hits give low values",0.862
same,normalized growth,"locus YKL193C, strain SDS22, hits give low values",0.921
same,normalized growth,"locus YKL203C, strain TOR2, hits give low values",0.871
same,normalized growth,"locus YLR113W, strain HOG1, hits give low values",0.736 (active)
same,normalized growth,"locus YLR133W, strain CKI1, hits give low values",0.85
same,normalized growth,"locus YLR403W, strain SFP1, hits give low values",0.8
same,normalized growth,"locus YML070W, strain DAK1, hits give low values",0.824
same,normalized growth,"locus YMR001C, strain CDC5, hits give low values",0.919
same,normalized growth,"locus YMR205C, strain PFK2 (second series), hits give low values",0.824
same,normalized growth,"locus YMR277W, strain FCP1, hits give low values",0.917
same,normalized growth,"locus YNL006W, strain LST8, hits give low values",0.925
same,normalized growth,"locus YNL020C, strain ARK1, hits give low values",0.837
same,normalized growth,"locus YNL161W, strain CBK1, hits give low values",0.922
same,normalized growth,"locus YNL183C, strain NPR1, hits give low values",0.828
same,normalized growth,"locus YNL207W, strain RIO2, hits give low values",0.912
same,normalized growth,"locus YNL222W, strain SSU72, hits give low values",0.924
same,normalized growth,"locus YNL307C, strain MCK1 (second series), hits give low values",0.836
same,normalized growth,"locus YOL078W, strain AVO1, hits give low values",0.903
same,normalized growth,"locus YOL136C, strain PFK27, hits give low values",0.816
same,normalized growth,"locus YOR061W, strain CKA2, hits give low values",0.817
same,normalized growth,"locus YOR119C, strain RIO1, hits give low values",0.892
same,normalized growth,"locus YOR231W, strain MKK1, hits give low values",0.806
same,normalized growth,"locus YOR329C, strain SCD5, hits give low values",0.92
same,normalized growth,"locus YPL031C, strain PHO85, hits give low values",0.807
same,normalized growth,"locus YPL153C, strain RAD53, hits give low values",0.828
same,normalized growth,"locus YPL204W, strain HRR25, hits give low values",0.798
same,normalized growth,"locus YPL209C, strain IPL1, hits give low values",0.923
same,normalized growth,"locus YPL256C, strain CLN2, hits give low values",0.895
same,normalized growth,"locus YPR025C, strain CCL1, hits give low values",0.924
same,normalized growth,"locus YPR106W, strain ISR1, hits give low values",0.875 (active)
same,normalized growth,"locus YPR111W, strain DBF20, hits give low values",0.89
same,normalized growth,"strain NNK1, hits give low values",0.892
same,normalized growth,"strain TSCII, hits give low values",0.906

# — PubChem BioAssay AID1159580 (chemical genetic matrix, 2015)
